The whole screen tested about 200,000 compounds, of which about 5,100 (2.5%) were called active. This is one part of a sample in which actives are shown more often than they occur. Unmarked numbers belong to inactive results.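 How the source made its calls: active means activation above the screen-wide mean activation plus 3 SD (cut at about 130% in these data); inactive means the rest.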

This experiment can be described thus: potentiators of IFN-gamma driven STAT1 reporter – cell-based, HTS, luciferase reporter, primary screen (AID 932).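 Further: raw ratio to IFN-gamma control signal so 100% means no change and 0% no light.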 As to conditions: NIH 3T3 STAT1-luciferase reporter, luminescence, at 5.5 µM, hits give high values, 100% = IFN-gamma alone, no compound. (A reporter such as luciferase makes a cellular process visible.)
For `CCN(c1ccc(NC(=O)COC(=O)CCc2nc3ccccc3n2-c2ccccc2)cc1)C(C)C`, the activation (% of control) was 99.5%.

As for `O=C1COc2ccc(C(=O)COC(=O)c3cccnc3Cl)cc2N1`, the activation (% of control) is 109%. Next, `CCN(CC)c1ccc(C(=O)c2cnc(/N=C/N(C)C)s2)cc1`: 118%; `Cc1cccc(C(=O)N2CCCN(C(=O)c3cccc(C)c3)CC2)c1`: 103%; `COc1ccc(/C(N)=N/OC(=O)Cc2ccccc2)cc1`: 142% (active). As for `Cc1ccc(C2NC(C(=O)O)CS2)cc1` (stereo unspecified), the figure is 106%. As for `CC(C)C(c1nnnn1C(C)(C)C)N1CCN(Cc2cccnc2)CC1` (stereo unspecified), the figure is 98.8%; as for `CC(C)(C)NS(=O)(=O)c1ccc(NC(=O)NC2CCCCC2)cc1`, 103%. For the molecule `O=C(O)c1ccc(NC(=O)c2cccs2)cc1`, the activation (% of control) was 98.1%. As for `Cc1ccc(NC(=O)CNCc2ccccn2)cc1S(=O)(=O)N(C)C`, the figure is 97.7%; as for `COc1cc2c3c(c1)/C(=C1/SC(=S)NC1=O)C(=O)N3C(C)(C)C=C2C`, 98.1%; as for `CCOC(=O)C1=C(CC)OC(N)=C(C#N)C1c1ccc(F)cc1F` (stereo unspecified), 76.9%. Next, `CC(C)(C)C1CCC(=NNC(=O)c2ccc(Br)o2)CC1` (stereo unspecified): 121%; `Cc1nn(-c2ccc([N+](=O)[O-])cc2)c(N)c1-c1ccccc1`: 164% (active). As for `CC(=O)c1cccc(NC(=O)[C@@H](NC(N)=O)C(C)C)c1`, the figure is 98.5%; as for `CCCCN(CC)C(=S)Nc1ccc2nc3n(c(=O)c2c1)CCCCC3`, 91%; as for `O=C(Nc1cccc(CCc2ccccn2)c1)c1ccc(Cl)cc1`, 96.1%. For the molecule `Cc1cccc(NC(=O)c2cc(N3C(=O)CCC3=O)ccc2Cl)n1`, the activation (% of control) was 98.4%. As for `O=C(COC(=O)c1ccccc1C(=O)c1ccccc1)c1ccco1`, the figure is 103%; as for `CN(C)c1ccc2c(=O)[nH][nH]c(=O)c2c1`, 103%. Next, `NS(=O)(=O)c1ccc(NC(=S)NNC(=O)c2cccs2)cc1`: 104%.

`Cc1[nH]n(-c2ccccc2)c(=O)c1/C=N/NC(=O)c1ccoc1C`: the activation (% of control) is 155% (active). Next, `CNC(=O)NC(=O)CSc1nnc(-c2ccc(F)cc2)n1CC1CCCO1` (stereo unspecified): 103%; `Cc1ccc(NC(=S)NC(=O)c2ccc(-c3ccccc3)cc2)cc1`: 98.2%; `CCc1ccccc1NC(=O)CSc1nnc(-c2ccncc2)o1`: 99.3%. As for `COC(=O)CSc1ccc2nnc(CCNS(=O)(=O)c3ccc(C)cc3)n2n1`, the figure is 96.4%; as for `COc1ccc(-c2noc(-c3cccc(OC)c3OC)n2)cc1OC`, 144% (active); as for `CC(=O)c1sc(NC(=O)c2ccc(C)cc2)nc1C`, 161% (active). As for `Cc1c(NC(=O)Nc2ccccc2)cccc1[N+](=O)[O-]`, the figure is 83.6%; as for `COc1ccc(N=C2SC(C(=O)Nc3ccc(F)cc3)CC(=O)N2C)cc1` (stereo unspecified), 88.3%.

For the molecule `C/C(=N\NC(=O)OC(C)(C)C)c1ccc[nH]1`, the activation (% of control) is 130% (active). Next, `COc1ccc(C(=O)COC(=O)c2ccc3ccccc3n2)cc1`: 103%; `Cc1ccc(S(=O)(=O)N(C)C)cc1NC(=O)c1ccccc1Br`: 106%; `CC(=O)c1ccc(NC(=O)c2ccc3c(Cl)c4c(nc3c2)CCCC4)cc1`: 113%. As for `COC(=O)c1sc(NC(=O)c2ccc(OC)cc2OC)nc1C`, the figure is 75.1%; as for `O=C(Cc1cccc2ccccc12)Nc1ccc2oc(-c3ccccc3)nc2c1`, 102%.

Turning to `Cc1ccc(-n2cc3ccc([N+](=O)[O-])cc3n2)cc1`, the activation (% of control) was 123%. As for `Clc1ccc(-c2cc(C3CCNCC3)[nH]n2)c(Cl)c1`, the figure is 135% (active). For the molecule `N#Cc1c(NC(=O)C2CCCO2)sc2c1CCCCC2` (stereo unspecified), the activation (% of control) was 139% (active). As for `COc1cccc(CC2(CO)CCCN(CC3=Cc4cc(OC)ccc4OC3)C2)c1` (stereo unspecified), the activation (% of control) is 92%. As for `O=C(Nc1ccc2sc3ccccc3c(=O)c2c1)c1ccccc1Cl`, the figure is 144% (active); as for `Fc1ccc2c(c1)C(c1cccnc1)=NNC(c1cccs1)=N2`, 103%. Next, `O=S(=O)(ON(c1ccccc1)S(=O)(=O)c1ccccc1)c1ccccc1`: 105%; `CCc1cc2c(=O)c(-c3nc4ccccc4n3C)c(CCCC(=O)O)oc2cc1OC(=O)C(C)(C)C`: 90.5%.

On to `COc1ccc(CCNC(=O)CN(c2ccccc2)S(C)(=O)=O)cc1`, for which the activation (% of control) is 98%.

In the case of `O=c1c(-c2ccccc2)coc2c(CN3CCOCC3)c(O)ccc12`, the activation (% of control) was 100%.

For the molecule `Cc1ccccc1Nc1nc(N)nc(CSc2nnc3ccccn23)n1`, the activation (% of control) is 120%. With `O=C(Nc1ccccc1Cl)/C(Cl)=C(\Cl)S(=O)c1ccccc1` (stereo unspecified), the activation (% of control) is 201% (active). As for `Cc1ccc(NC(=O)C(=O)NCc2ccco2)c(C)c1`, the figure is 126%; as for `Brc1ccc(-c2nnc(-c3ccccc3)o2)o1`, 138% (active); as for `CCOC(=O)N1CCN(C(=O)C2CCN(Cc3ccc(OC)cc3OC)CC2)CC1`, 94.7%. `O=C(CSc1nnc2ccccn12)c1ccccc1`: the activation (% of control) is 123%. With `COC(=O)c1ccc(NC(=O)c2ccco2)cc1`, the activation (% of control) is 124%. `CN(C(=O)COc1ccccc1)c1nnc(-c2ccncc2)s1`: the activation (% of control) is 107%. Next, `O=C(O)c1ccc(NC(=O)c2cn(-c3ccccc3)nc2-c2ccc(Cl)cc2)cc1`: 122%. As for `CC(C)(C)c1ccc(/C=C/C(=O)NC2CCS(=O)(=O)C2)cc1` (stereo unspecified), the figure is 104%; as for `O=C(Nc1ccc(NC(=O)c2cccs2)cn1)c1ccco1`, 142% (active). Next, `Cc1ccccc1CC1(CO)CCCN(C(=O)c2cc(-c3ccccc3)no2)C1` (stereo unspecified): 104%; `COCCOCCn1cnc2ccccc21`: 104%. As for `COc1ccc2nc(Nc3nc(-c4cc5ccccc5oc4=O)cs3)sc2c1`, the activation (% of control) was 103%. As for `CCN(CC)S(=O)(=O)c1ccc(OC(C)C)c(N)c1`, the figure is 98.6%. As for `CCCNC(=O)c1c(Cl)cnn1-c1ccc(C)cc1`, the figure is 142% (active); as for `Cc1cc(C)nc(-n2ncc3c2CC(c2ccc(C(C)C)cc2)CC3=O)n1` (stereo unspecified), 104%. `COc1cccc(OC)c1C(=O)Nc1ccc(N2CCCCC2)cc1`: the activation (% of control) is 103%. As for `O=C(c1cc(-c2cccs2)on1)N1CCCCC1`, the activation (% of control) was 162% (active). Next, `CC(C)n1c(=O)[nH]c2cc(C(=O)Nc3ccccc3)ccc21`: 128%; `Cc1ccc(N(Cc2cc3ccccc3[nH]c2=O)C(=O)c2cccs2)cc1`: 91.2%; `Cc1cccc(N(CC(=O)Nc2ccc(-c3nc4ccc(C)cc4s3)cc2)S(C)(=O)=O)c1`: 142% (active). Next, `O=C(NCCc1ccccc1)c1ccc(OCCOc2ccccc2)cc1`: 109%.

With `CC1CN(CCOc2ccccc2[N+](=O)[O-])CC(C)O1` (stereo unspecified), the activation (% of control) was 101%. Turning to `COc1ccccc1C(=O)CSc1cccc[n+]1[O-]`, the activation (% of control) was 105%. Next, `O=C(c1ccc(C(F)(F)F)cc1)C1CCCN(C(=O)c2csnn2)C1` (stereo unspecified): 87.3%. Next, `COc1ccc(C(=O)CSc2nnnn2C)c(OC)c1`: 107%. Next, `COCCN(CCOC)C(=S)Nc1ccccc1Cl`: 91.7%; `CN1CCN(S(=O)(=O)c2ccc(NC(=O)c3ccco3)cc2)CC1`: 98.8%.

`O=C(c1cnn2ccccc12)N1CCc2ccccc21`: the activation (% of control) is 136% (active). For the molecule `CCc1ccc2c(c1)C(c1ccc([N+](=O)[O-])cc1)=NNC(c1ccccc1)=N2`, the activation (% of control) is 95.2%. Next, `CCCCCC(=O)Nc1ccc(-c2cn3cccnc3n2)cc1`: 103%. Next, `CS(=O)(=O)c1sc2nc(-c3ccccc3)cc(-c3ccccc3)c2c1N`: 104%. With `Cc1ccc(NN=C2C(=O)OC(C)(C)OC2=O)c(C)c1`, the activation (% of control) is 132% (active). As for `Cc1ccc(SCCN2C(=O)NC(C)(C)C2=O)cc1`, the figure is 103%. Next, `O=C(N/N=C/c1ccc2c(c1)OCO2)c1ccc(Cn2cc([N+](=O)[O-])cn2)o1`: 109%; `COc1ccc(NC(=O)Nc2ccc3nsnc3c2)cc1`: 146% (active).

With `CCOC(=O)c1cc(-c2ccc(F)cc2)n(CC(=O)NCc2ccccn2)c1C`, the activation (% of control) was 96.2%. Next, `C#CCOCCOCCOCCNc1nc(N2CCN(C(=O)C(Cc3ccc(O)cc3)n3cc(C(N)CC(C)C)nn3)CC2)nc(N2CCN(C(=O)C(Cc3ccc(O)cc3)n3cc(C(N)C(C)CC)nn3)CC2)n1` (stereo unspecified): 109%; `Cc1cc(C(=O)NNC(=S)Nc2ccccc2C)cs1`: 130% (active); `Fc1cc(F)c2nc(N3CCOCC3)sc2c1`: 122%. Next, `OCC1(CCc2ccccc2)CCN(Cc2ccc3nsnc3c2)CC1`: 100%. As for `CCc1nc(C)cn1S(=O)(=O)c1cc([N+](=O)[O-])ccc1Cl`, the figure is 87.5%; as for `Cc1ccc(S(=O)(=O)NCCc2nnc3ccc(SCc4cccnc4)nn23)cc1`, 99%. On to `O=C(Nc1cccc(-c2nnc(-c3ccccc3)o2)c1)C1CCCO1` (stereo unspecified), for which the activation (% of control) is 120%. As for `CC(=O)Nc1ccc(S(=O)(=O)Nc2nccc(/C=C/c3ccccc3F)n2)cc1`, the figure is 98.1%. Next, `O=C(O)Cc1sc(-c2ccccc2)nc1-c1cccs1`: 108%.

Consider `CSCC(NS(=O)(=O)c1ccc(C)cc1)C(=O)O` (stereo unspecified), for which the activation (% of control) was 105%.

`CCOc1ccc(-c2nnc(-c3ccco3)o2)cc1`: the activation (% of control) is 93.5%. As for `CCc1ccc(NC2Nc3cc(C)nn3S2)cc1` (stereo unspecified), the figure is 171% (active). For the molecule `CN(C(=O)c1ccccn1)c1nnc(-c2ccccn2)s1`, the activation (% of control) is 142% (active). As for `NS(=O)(=O)c1ccc(CCNC(=O)CCCn2c(SCC(=O)N3CCCC3)nc3ccsc3c2=O)cc1`, the figure is 99.5%.

On to `Cc1cc2nc(-c3ccc(NC(=O)c4cccnc4)cc3)oc2cc1C`, for which the activation (% of control) is 137% (active). For the molecule `COc1ccccc1CNC(=O)c1ccc(SC)cc1OC`, the activation (% of control) is 109%. On to `Cc1nc2ccccc2nc(C)c1=NOCc1ccc(Cl)cc1Cl`, for which the activation (% of control) is 111%.

The values above are taken from PubChem BioAssay AID932 (The Scripps Research Institute Molecular Screening Center, 2007).
